Reference: PubChem BioAssay (NCI)
Values joined by “and” are separate entries in the source; they are usually repeats but may differ in a detail not shown here. Identical values can stand only once. About 83,000 compounds went through this panel and 20% of them were active in at least one assay; those are over-represented in the sample as a whole.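 Each cell line was grown in a 96-well plate and treated with one concentration of compound for 48 hours. Values below 10 were considered active.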 Active and inactive are the calls of the source.

Columns and labels:
Assay in all cases: NCI-60 one-dose screen, 48 h (100 = growth as untreated, 0 = no growth, -100 = all killed)
Settings in all cases: 10 µM unless noted
DU-145 prostate = test system: DU-145 prostate
K-562 leukemia = test system: K-562 leukemia
MALME-3M melanoma = test system: MALME-3M melanoma
MDA-MB-231 breast = test system: MDA-MB-231 breast
RXF 393 renal = test system: RXF 393 renal
SF-268 CNS = test system: SF-268 CNS
SF-295 CNS = test system: SF-295 CNS
SF-539 CNS = test system: SF-539 CNS
UACC-257 melanoma = test system: UACC-257 melanoma
M14 melanoma = test system: M14 melanoma

Row | SMILES | growth (DU-145 prostate) | growth (K-562 leukemia) | growth (MALME-3M melanoma) | growth (MDA-MB-231 breast) | growth (RXF 393 renal) | growth (SF-268 CNS) | growth (SF-295 CNS) | growth (SF-539 CNS) | growth (UACC-257 melanoma) | growth (M14 melanoma)
1 | COC(=O)c1c(C(=O)OC)c2ccc3c4ccccc4ccc3n2c1C(=O)OC | 121% (inactive) | 117% (inactive) | 96% (inactive) | 110% (inactive) | 74.9% (inactive) | 103% (inactive) | 93.5% (inactive) | 99.3% (inactive) | 101% (inactive) | 102% (inactive)
2 | COc1c2c(cc3c1C(CCc1ccccc1)N(C)CC3)OCO2 (stereo not given) | 23.2% (inactive) | 6.06% (active) | -65.8% (active) | -11.7% (active) | -12.1% (active) | 23.2% (inactive) | -70.1% (active) | -40.2% (active) | 16.6% (inactive) | -26.4% (active)
3 | COc1c(B(O)O)cc(F)cc1-c1nc2ccc3[nH]ncc3c2c2c1COCC2 | 73.5% (inactive) | 63.7% (inactive) | 126% (inactive) | 33.4% (inactive) | -5.84% (active) | 44.9% (inactive) | 77.2% (inactive) | 21.7% (inactive) | 97.5% (inactive) | 114% (inactive)
4 | O=C1/C(=C/C=C/c2ccco2)SC(=S)N1CC(=S)C1C=CS(=O)(=O)C1 (stereo not given) | 97.4% (inactive) | 75% (inactive) | 83.3% (inactive) | 85.8% (inactive) | 79.4% (inactive) | 91% (inactive) | 88.9% (inactive) | 99% (inactive) | 92.3% (inactive) | 98.9% (inactive)
5 | O=C(CCl)Nc1ccc(C(=O)/C=C/c2cc3ccccc3nc2Cl)cc1 | -84.1% (active) and 46.7% (inactive) | -59.7% (active) and 28.6% (inactive) | -87.2% (active) and 48.9% (inactive) | -91.6% (active) and 63.6% (inactive) | -85.3% (active) and 36.2% (inactive) | -15.5% (active) and 29.3% (inactive) | -25.5% (active) and 42.3% (inactive) | -99.1% (active) and 13.3% (inactive) | 24.4% (inactive) and 58.7% (inactive) | -62.3% (active) and 42.9% (inactive)
6 | COc1c2c(c(Br)c3c1C(CCc1ccccc1)N(C)CC3)OCO2 (stereo not given) | 56.7% (inactive) | 28.1% (inactive) | 63.7% (inactive) | 39.9% (inactive) | 72.9% (inactive) | 45.7% (inactive) | 40.6% (inactive) | -8.69% (active) | 64.9% (inactive) | 29% (inactive)
7 | c1n[nH]cc1-c1nc2ccc3[nH]ncc3c2c2c1CC1(CC2)COC1 | 62.7% (inactive) | 33.9% (inactive) | 29% (inactive) | 69.5% (inactive) | -2.43% (active) | 63.6% (inactive) | 104% (inactive) | 26.6% (inactive) | 66.4% (inactive) | 31.9% (inactive)
8 | CSc1ccc(OCc2nc3ccccc3n2-c2cccc(NS(C)(=O)=O)c2)cc1 | 103% (inactive) and 67.1% (inactive) | 94.4% (inactive) and 106% (inactive) | 95.3% (inactive) and 84.1% (inactive) | 118% (inactive) and 57.3% (inactive) | 81.7% (inactive) and 84.1% (inactive) | 92.4% (inactive) and 101% (inactive) | 106% (inactive) and 96.5% (inactive) | 93.2% (inactive) and 89.5% (inactive) | 116% (inactive) and 107% (inactive) | 119% (inactive) and 81.6% (inactive)
9 | NS(=O)(=O)c1ccc(N2N=C(c3ccc(NC(=O)Nc4ccccc4)cc3)CC2c2ccc(Br)cc2)cc1 (stereo not given) | -7.86% (active) | 16.7% (inactive) | -97.1% (active) | -94.8% (active) | -96.4% (active) | -29.7% (active) | -64.9% (active) | -99.2% (active) | -16.8% (active) | -69.2% (active)
10 | N#Cc1c(-c2ccc(F)cc2)nc(SCc2ccccc2)nc1N1CCNCC1 | -79.8% (active) | -22% (active) | -97.3% (active) | -98.5% (active) | -94.8% (active) | -31.2% (active) | -83% (active) | -99.4% (active) | -93.2% (active) | -90.2% (active)
11 | O=C(COc1ccc(/C=C2/C(=O)Nc3ccc(Cl)cc32)cc1)Nc1ccc(Br)cc1 | -9.85% (active) | 2.94% (active) | -41.5% (active) | -33.7% (active) | -65.7% (active) | 16.7% (inactive) | -59.7% (active) | -84.9% (active) | 15.1% (inactive) | -2.56% (active)
12 | COc1ccc2[nH]cc(-c3cc4nc(-c5cn(C)c6ncccc56)cc(N)n4n3)c2c1 | 9.07% (active) | -31.7% (active) | -60.6% (active) | -58.4% (active) | -62.3% (active) | 32.8% (inactive) | -71.4% (active) | -93.6% (active) | 72.7% (inactive) | -49.5% (active)
13 | O=C1Nc2ccccc2/C1=C\c1ccc(OCC(=O)c2ccc(Br)cc2)cc1 | 85.6% (inactive) | 27.8% (inactive) | 81% (inactive) | 82.2% (inactive) | 67.6% (inactive) | 86.9% (inactive) | 58.6% (inactive) | 81.5% (inactive) | 73.6% (inactive) | 73.1% (inactive)
14 | NC(=O)c1ccc(-c2ccc3ncnc(N4CCc5cc(F)c(Cl)cc54)c3c2)cn1 | 49.5% (inactive) | 34.7% (inactive) | 78.9% (inactive) | 49.3% (inactive) | 40.9% (inactive) | 95.6% (inactive) | 79.4% (inactive) | 63% (inactive) | 110% (inactive) | 70.2% (inactive)
15 | CN(C)c1ccc(/C=C/c2n(Cc3ccc4ccccc4c3)c3ccccc3[n+]2Cc2ccc3ccccc3c2)cc1 | -43.3% (active) | 2.08% (active) | -68% (active) | -80.3% (active) | -74.4% (active) | -59.1% (active) | -98.9% (active) | -95.3% (active) | -74.3% (active) | -69.2% (active)
16 | Cc1ccc(C(=O)Nc2cc(-c3ccncc3)cc(C(F)(F)F)c2)cc1C#Cc1cnc2cccnn12 | 68.9% (inactive) | 2.38% (active) | -11.8% (active) | 23.7% (inactive) | 28.8% (inactive) | 79.4% (inactive) | 46.3% (inactive) | 32.3% (inactive) | 40.9% (inactive) | 8.59% (active)
17 | Cn1cc(-c2cc3nc(-c4cn(C)c5ncc(Br)cc45)cc(N)n3n2)c2cc(F)ccc21 | 0.863% (active) | 21.9% (inactive) | 8.23% (active) | -42.1% (active) | -39.8% (active) | 57.6% (inactive) | -45.7% (active) | -26.5% (active) | 24.4% (inactive) | 7.16% (active)
18 | COc1cc(/C=N/NC(=O)c2ccc(OCc3nc4ccc(Cl)cc4[nH]3)cc2)cc(OC)c1OC | 64.5% (inactive) | 14.7% (inactive) | 14.1% (inactive) | 52.8% (inactive) | -26.2% (active) | 70% (inactive) | 13.2% (inactive) | 30.2% (inactive) | 42.3% (inactive) | 42.6% (inactive)
19 | N#Cc1c(-c2ccc(F)cc2)nc(SCc2ccc(F)cc2)nc1N1CCNCC1 | -3.44% (active) | 0.722% (active) | -97.8% (active) | -93.6% (active) | -64.7% (active) | 41.5% (inactive) | -79.9% (active) | -98.9% (active) | -90.7% (active) | -88.4% (active)
20 | CC(C)C[C@H](NC(=O)CNC(=O)C[C@H]1O[C@@H]2OC3(C)CC[C@H]4[C@H](C)CC[C@@H]([C@H]1C)[C@@]24O3)B(O)O | 42% (inactive) | 8% (active) | -71.9% (active) | -80.9% (active) | -78.5% (active) | -22.4% (active) | -61.3% (active) | -93.6% (active) | -52.1% (active) | -45.8% (active)
21 | CCOc1ccccc1[C@H]1C(C(=O)c2ccc(Cl)cc2)C2(N[C@@H]1c1ccccc1)C(=O)Nc1ccccc12 (stereo not given in full) | 31% (inactive) | 0.16% (active) | -15.9% (active) | 2.23% (active) | -66.5% (active) | 43.9% (inactive) | 9.84% (active) | 28% (inactive) | 55.3% (inactive) | 15.2% (inactive)
22 | COc1cc(NC(=O)C(C)C)ccc1C(=O)NC(=S)Nc1ccc(S(N)(=O)=O)cc1 | 106% (inactive) | 108% (inactive) | 94.4% (inactive) | 93.1% (inactive) | 88.7% (inactive) | 80.8% (inactive) | 84.2% (inactive) | 88.9% (inactive) | 101% (inactive) | 106% (inactive)
23 | O=C1/C(=C/c2cccc3c2OCO3)Cc2c(F)cc(Br)cc21 | 115% (inactive) | 109% (inactive) | 103% (inactive) | 115% (inactive) | 104% (inactive) | 109% (inactive) | 96% (inactive) | 99.7% (inactive) | 114% (inactive) | 98.9% (inactive)
24 | Nc1ccc(-c2ccc3ncnc(N4CCc5cc(F)c(Cl)cc54)c3c2)cn1 | 5.3% (active) | 12.9% (inactive) | 3.74% (active) | 18.4% (inactive) | -19.2% (active) | 24% (inactive) | 7.68% (active) | 24.9% (inactive) | 43.1% (inactive) | 13.5% (inactive)
25 | O=C(c1ccc(Cl)cc1)C1[C@H](c2ccccc2Cl)[C@@H](c2ccccc2)NC12C(=O)Nc1ccccc12 (stereo not given in full) | -12.8% (active) | -36.6% (active) | -34.8% (active) | -64.8% (active) | -80.8% (active) | 2.93% (active) | -72.3% (active) | -89.7% (active) | 1.79% (active) | -75.7% (active)
